Potency data for 40 compounds are collected here from PubChem BioAssay (Tox21).

Results filed as inconclusive are left out. Where a call stands in place of a potency, no number is given. Calls of active or inactive are those of the source. Calls follow the shape of the dose curve; as a rule, active = well fitted activation curve with a large enough effect in the repeat runs; inconclusive = weak or mixed curves; inactive = flat fitted curve, though single readings scatter.
Potency is read from the fitted curve at half-maximal effect.

The experiment can be described thus: A CellTox Green Cytotoxicity Assay to monitor cytotoxicity in HepG2 cells - 16 hour (AID 1224876). Also: nearly all actives have a fitted effect of over 45% in size. As to conditions: CellTox Green fluorescence; series mostly up to 76.8 µM. The source says: National Center for Advancing Translational Sciences [NCATS]
NIH Chemical Genomics Center [NCGC]
U.S. Environmental Protection Agency [EPA]
National Institutes of Environmental Health Sciences [NIEHS]
National Toxicology Program [NTP]
Cell-based models are critical for drug discovery. Determining the natural cytotoxic effects resulting from test compounds is an essential research activity. A CellTox Green Cytotoxicity Assay to monitor cytotoxicity in real time of continues cell culture during 40 hours of the compound treatment was used to screen Tox21 10K library compounds in HepG2 cells. CellTox Green Cytotoxicity Assay is a nonlytic, homogeneous, biofluorescent method to measure cytotoxicity in cell culture after experimental manipulation. The assay system uses a proprietary asymmetric cyanine dye that is excluded from viable cells but preferentially stains the dead cell's DNA. […] Viable cells produce no appreciable increases in fluorescence. Therefore, the fluorescence signal produced by the binding interaction with dead cell DNA is proportional to cytotoxicity.
The mixture of HepG2 cell suspension and reagents were dispensed at 600cells/6 ul/well in 1536-well tissue culture treated black solid bottom plates using a Multidrop dispenser. After the assay plates were incubated at a 37 C/5% CO2 incubator for 5 hours, 23 nL of compounds dissolved in DMSO, positive and negative controls was transferred to the assay plate by a pintool work station. The plates were incubated at 37 C for 40 hours. The fluorescence intensity were measured at 0h, 8h, 16h, 24h, 32h and 40h time points using ViewLux plate reader during compound treatment.
`CCOP(=O)(OCC)Oc1nc(Cl)c(Cl)cc1Cl`: the Potency entry was “inactive”. Take `Cc1cnc2c(C(=O)O)c(Cl)ccc2c1`: the Potency result was “inactive”. Take `Cc1ccccc1OP(=O)(Oc1ccccc1C)Oc1ccccc1C`: the Potency result is “inactive”. In the case of `CN1C2CCC(C)(C)C1CC(OC(=O)C(O)(c1cccs1)c1cccs1)C2` (stereo not given), the Potency entry is “inactive”.

`CSC(C)(C)/C=N/O`: the Potency result was “inactive”.

On to `CCCCCON=O`, for which the Potency result was “inactive”. For `O=c1[nH]c2cc(Cl)ccc2n1C1CCNCC1` the value was “inactive”; for `CCC[CH2][Sn]([CH2]CCC)([CH2]CCC)[O][Sn]([CH2]CCC)([CH2]CCC)[CH2]CCC`, 0.603 µM (active); for `CN1C(=O)[C@@H](NC(=O)c2cc3ccccc3[nH]2)N=C(c2ccccc2)c2ccccc21`, “inactive”.

As for `CC(C)(C)c1ccc(OP(=O)(Oc2ccccc2)Oc2ccccc2)cc1`, the Potency entry is “inactive”.

Consider `S=C=Nc1ccccc1`, for which the Potency entry is “inactive”. Regarding `Oc1ccc([C@H]2CNCc3c2ccc(O)c3O)cc1O`, the Potency was 23.9 µM (active). To `CCCCN(CCCC)C(=S)S` belongs “inactive”; to `CN/C(=N\[N+](=O)[O-])NCc1cnc(Cl)s1`, “inactive”. Take `Nc1nc(N)c(N)c(N)n1`: the Potency was 55.2 µM (active).

Turning to `Clc1ccc(C(c2ccc(Cl)cc2)C(Cl)Cl)cc1`, the Potency result was “inactive”.

On to `CCNc1nc(NC(C)C(C)C)nc(SC)n1` (stereo not given), for which the Potency result is “inactive”.

For `CC(=O)[O-].CC(=O)[O-].[Co+2]`, the Potency result is “inactive”. In the case of `CNC(=O)O/N=C(\C)C(C)S(C)(=O)=O` (stereo not given), the Potency entry was “inactive”. With `N#Cc1c[nH]cc1-c1cccc2c1OC(F)(F)O2`, the Potency entry is “inactive”. Consider `COC(=O)c1cc(Oc2ccc(Cl)cc2Cl)ccc1[N+](=O)[O-]`, for which the Potency result was “inactive”. With `CCC[CH2][Sn]([CH2]CCC)([O]C(C)=O)[O]C(C)=O`, the Potency is 1.24 µM (active). As for `C[C@@H]1CC2=CC(=O)CC[C@@H]2[C@H]2CC[C@@]3(C)[C@@H](CC[C@]3(C)O)[C@@H]21`, the Potency result was “inactive”. With `COC(=O)N(OC)c1ccccc1COc1ccn(-c2ccc(Cl)cc2)n1`, the Potency entry is “inactive”. As for `CCN(CC)C(=O)N[C@@H]1C=C2c3cccc4[nH]cc(c34)C[C@@H]2N(C)C1`, the Potency entry is “inactive”.

`Nc1ccc(N=Nc2ccccc2)cc1`: the Potency result was “inactive”. As to `CC(=O)[O-].CC(=O)[O-].O.O.[Zn+2]`, the Potency entry is “inactive”.

As for `ClC(Cl)C(Cl)(Cl)Cl`, the Potency result was “inactive”.

In the case of `C#CCC1=C(C)C(OC(=O)C2C(C=C(C)C)C2(C)C)CC1=O` (stereo not given), the Potency entry is “inactive”. As for `CNC(=O)/C=C(\C)OP(=O)(OC)OC`, the Potency entry is “inactive”. Turning to `C[N+]1(C)[C@@H]2CC[C@H]1CC(OC(=O)C(CO)c1ccccc1)C2` (stereo not given in full), the Potency result was “inactive”. Regarding `CSSC`, the Potency result was “inactive”. With `Oc1cccc(Cl)c1Cl`, the Potency result is “inactive”. For `Brc1ccc(Oc2ccc(Br)cc2Br)c(Br)c1`, the Potency result was “inactive”. Turning to `Cc1cc2c3c(c1)C(c1ccccc1)=N[C@@H](NC(=O)c1ccncc1)C(=O)N3CC2`, the Potency result was “inactive”. For `C#CCO` the value was “inactive”; for `CNN`, “inactive”. As to `O=S1OCC2C(CO1)C1(Cl)C(Cl)=C(Cl)C2(Cl)C1(Cl)Cl` (stereo not given), the Potency was 48.9 µM (active). Take `CC[C@]1(O)CC[C@H]2[C@@H]3CCC4=CCCC[C@@H]4[C@H]3CC[C@@]21C`: the Potency entry was “inactive”. As to `CC1(C)[C@H](/C=C2\CCSC2=O)[C@@H]1C(=O)OCc1coc(Cc2ccccc2)c1`, the Potency result is “inactive”.
